A selection: hits, their analogues and other compounds. The true share with any hit is near 2.4%.
Cruzain inh Det – inhibitors of Trypanosoma cruzi cruzain with detergent. AID 1478. 0.43% of 200,000 active. purified cruzain, Z-FR-AMC fluorescence, 0.01% Triton. Potency, µM, usual class: inhibitors. P25779; note: nearly all actives have a fitted effect of over 40% in size
Target sequence (P25779 123-467 limits assumed): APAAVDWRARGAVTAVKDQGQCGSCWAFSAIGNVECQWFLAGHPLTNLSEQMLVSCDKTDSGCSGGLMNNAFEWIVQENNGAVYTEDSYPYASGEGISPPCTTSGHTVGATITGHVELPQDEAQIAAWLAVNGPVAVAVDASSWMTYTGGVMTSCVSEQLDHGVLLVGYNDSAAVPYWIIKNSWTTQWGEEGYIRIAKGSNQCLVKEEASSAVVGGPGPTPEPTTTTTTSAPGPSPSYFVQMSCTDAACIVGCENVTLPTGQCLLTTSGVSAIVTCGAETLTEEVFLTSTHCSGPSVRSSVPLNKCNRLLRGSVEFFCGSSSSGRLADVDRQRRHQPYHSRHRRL
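Enzyme 1.5 nM, Z-FR-AMC 2 uM, NaOAc 100 mM pH 5.5, DTT 5 mM, Triton X-100 0.01%; 15 min RT compound preincubation; kinetic ex360/em450, 60 s delta.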
Cruzain inh noDet – blocks cruzain activity in detergent-free assay; P25779; purified cruzain, Z-FR-AMC fluorescence, no detergent; Potency, µM, usual class: inhibitors; 2.3% of 200,000 active; note: nearly all actives have a fitted effect of over 40% in size
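Detergent-free condition (0.00005% Triton X-100) in acetate buffer pH 5.5 with DTT. 1.5 nM enzyme and compound were pre-mixed 15 min, then 2 uM Z-FR-AMC substrate added; reaction progress from fluorescence change between first and third reads (60 s).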
Of the large screens only hits and unclear results are named; the others gave an inactive call; ! = a repeat was not active. Calls come from the whole dose curve; as a rule, active = well fitted curve in the direction sought with a large enough effect; inconclusive = small, poorly fitted or top-dose-only effect, or another doubt; inactive = no such curve, though single readings can be large; an effect the other way counts as inactive or inconclusive.

CC1CCN(Cc2c(O)ccc3c(=O)c(-c4cccc(Cl)c4)c(C(F)(F)F)oc23)CC1	none
CCCS(=O)(=O)c1ncc(Cl)c(C(=O)N2CCN(c3ccc(OC)cc3)CC2)n1	none
CCC(=O)N1c2nc(-c3ccco3)nn2C2(CCCCC2)[C@@H]2CCCC[C@@H]21	none
CSc1nc2ccccc2cc1/C=C(\C#N)c1ccc(Cl)c(Cl)c1	Cruzain inh noDet 25.1µM
NC(Cc1cc(I)c(Oc2ccc(O)c(I)c2)c(I)c1)C(=O)O (stereo not given)	none
COc1ccc(OC)c(Nc2nc(-c3sc(NC(=O)C(C)(C)C)nc3C)cs2)c1	none
CCN(CC)C(=O)c1sc2c(c1C)c(=O)n(-c1ccc(Cl)c(Cl)c1)c(=O)n2CC(=O)Nc1cccc(OC)c1	none
O=C(Nc1ccccc1N1CCCC1)c1cc2ccccc2o1	none
CCCn1c(-c2ccc(F)cc2)nc2c(NCCCN(CC)CC)nc(C)nc21	none
Cc1cc(-c2csc(NC(=O)c3ccc(C#N)cc3)n2)c(C)n1Cc1ccco1	Cruzain inh noDet 7.94µM
CC(C)(C)c1ccc(S(=O)(=O)N2CCC(Oc3ccc(-n4cnnn4)cc3)CC2)cc1	none
Cc1c(NS(=O)(=O)c2ccc3c(c2)OCCO3)cccc1-c1nc2cccnc2s1	Cruzain inh noDet 16µM
Oc1ccc(C=Nc2ccc3ncccc3c2)c(O)c1	Cruzain inh noDet 16µM
COC(=O)C1(C)C=C(Nc2ccc(OC)cc2)C(=O)N1c1ccc(OC)cc1 (stereo not given)	none
CCc1cccc2c(-c3ccccc3)c3c(nc12)OCC3	none
O=C(Nc1ncc(S(=O)(=O)c2ccc([N+](=O)[O-])cc2)s1)c1cccc2ccccc12	Cruzain inh noDet 13µM
Cc1ccc(/C=C2\SC(N3CCN(C(c4ccccc4)c4ccccc4)CC3)=NC2=O)o1	Cruzain inh noDet 7.9µM
CCc1nnc(NC(=O)CSc2nccn2Cc2ccc(F)cc2)s1	none
CN1CCN(S(=O)(=O)c2cccc(C(=O)Nc3sc4c(c3C(N)=O)CCCC4)c2)CC1	Cruzain inh Det inconclusive, Cruzain inh noDet 13µM
C=CC1CO1 (stereo not given)	none
O=C(Nc1cc2ccc(O)cc2oc1=O)c1ccc(F)cc1	none
CCOc1ccc(CCNC(=O)c2ccc3c(c2)N(Cc2ccc(C)cc2)CCS3)cc1	Cruzain inh noDet inconclusive
COC(=O)Oc1ccccc1C(=O)O	none
O=C(Cn1c(=O)n(Cc2ccc(C(=O)NCc3ccc4c(c3)OCO4)cc2)c(=O)c2ccccc21)Nc1cccc(Cl)c1	Cruzain inh noDet 4µM
COc1cc2c(cc1NC(=O)COC(=O)c1ccc(C(C)(C)C)cc1)oc1ccccc12	Cruzain inh noDet 13µM
CCOC(=O)c1ccc(N2C(=O)c3n[nH]c(-c4cccs4)c3C2c2ccc(Cl)cc2Cl)cc1 (stereo not given)	Cruzain inh noDet 20µM
CCc1noc2nc(C)n(CC(=O)O)c(=O)c12	none
COc1ccc(S(=O)(=O)N2CCN(c3ccc(Cl)c(Cl)c3)CC2)c2ccccc12	Cruzain inh noDet 7.9µM
CCCN(CCC)S(=O)(=O)c1ccc(C(=O)Nc2cc3oc4ccccc4c3cc2OC)cc1	Cruzain inh noDet 16µM
C[C@@H]1C(c2ccccc2)=NN(c2ccc(Br)cc2)[C@H]1C(=O)N1CCOC1=O	Cruzain inh noDet inconclusive
N#Cc1ccc(-c2csc(NNC(=O)c3ccc(Br)cc3)n2)cc1	Cruzain inh noDet 7.9µM
COc1ccc(C(=O)CC2(O)C(=O)Nc3c(C)cccc32)c(OC)c1OC (stereo not given)	none
CC(=O)c1ccc(NC(=O)Cn2c(=O)cc(C)c3c(C)nn(-c4cccc(F)c4)c32)cc1	none
COC(=O)c1cccc(C23CC4(C2)[C@H](CN(Cc2cccnc2)[C@@H]4c2ccccc2)C3c2ccc(Cl)nc2)c1 (stereo not given in full)	none
Cc1cc(C)c(NC(=O)Cn2c(=O)n(Cc3ccc(C(=O)NCc4ccc5c(c4)OCO5)cc3)c(=O)c3ccccc32)c(C)c1	none
CN(c1ccccc1)S(=O)(=O)c1ccc(NC(=S)NC(=O)c2ccccc2)cc1	Cruzain inh noDet inconclusive
O=C(Nc1ccc(Oc2ccccc2)cc1)c1ccc(F)c(S(=O)(=O)N2CCN(c3cccc(Cl)c3)CC2)c1	Cruzain inh noDet 4µM
COc1ccc(CCNc2ncnc3c2cnn3-c2cc(Cl)ccc2C)cc1	Cruzain inh Det inconclusive
O=C(Nc1ccc(Oc2ccccc2)cc1)c1ccc(F)c(S(=O)(=O)N2CCN(c3ccccc3F)CC2)c1	Cruzain inh noDet 7.9µM
Cn1c(C(=O)NCc2ccc3c(c2)OCO3)cc2sccc21	none
COc1cc(C2CC(=O)Nc3c2c(=O)n(C)c2ncnn32)cc(OC)c1OC (stereo not given)	none
CCN=C(Nc1ccc2c(c1)OCO2)SC1CC(=O)N(c2ccccc2F)C1=O (stereo not given)	none
CCN(C(=O)CSc1nc2ccccc2n1CC(=O)Nc1ccccc1C)c1ccccc1	none
O=C(CCN1C(=O)/C(=C\c2cccs2)SC1=S)Nc1nccs1	none
CCN(CC)S(=O)(=O)c1ccc2c(c1)N(CC(=O)Nc1c(C)cc(C)cc1C)C(=O)C1CCCN21 (stereo not given)	none
CN(C)c1cccc2c(C=C(C#N)C#N)ccc(N(C)C)c12	Cruzain inh Det 20µM, Cruzain inh noDet 20µM
COc1ccc(S(=O)(=O)c2c(C(=O)c3ccc(C)c(C)c3)cnc3ccc(F)cc23)cc1	Cruzain inh noDet 13µM
Cc1nc(-c2cccc(F)c2)sc1CCNC(=O)C(=O)Nc1ccc2c(c1)OCO2	none
CCOc1ccc(C(=O)c2c(N)c(-c3nc(-c4ccc5c(c4)OCO5)cs3)c3ccccn23)cc1	none
O=C(Nc1cc(F)ccc1F)c1ccc2c(c1)nnn2C1CCCC1	none
CCOc1ccc(NC(=O)COC(=O)c2ccc3c(c2)C(=O)N(CCc2ccccc2)C3=O)cc1	Cruzain inh noDet inconclusive
O=C(NCCc1ccccc1)c1ccc2nc(-c3ccco3)c(-c3ccco3)nc2c1	Cruzain inh Det 16µM, Cruzain inh noDet inconclusive
CC(=O)Nc1ccc(NC(=O)Cn2c(-c3ccc(F)cc3)cnc2SCC(=O)Nc2c(C)cccc2C)cc1	Cruzain inh noDet 20µM
COC(=O)c1ccc(C23CC4(C2)[C@H](CN(Cc2ccc(-c5ccccc5)cc2)[C@@H]4c2ccccc2)C3c2ccccc2)cc1 (stereo not given in full)	Cruzain inh noDet 7.9µM
Cc1ccccc1NC(=O)c1ccc(Nc2c([N+](=O)[O-])cc([N+](=O)[O-])c3ccccc23)cc1	Cruzain inh noDet 32µM
O=C(NCCSCc1cccc(Cl)c1)C1CCN(S(=O)(=O)Cc2ccccc2)CC1	none
O=c1cc(CSc2nnnn2-c2ccccc2)nc2scc(-c3ccccc3)n12	Cruzain inh noDet 25.1µM
N#Cc1ccc(C23CC4(C2)[C@H](CN(Cc2ccc(-c5ccccc5)cc2)[C@@H]4c2ccccc2)C3c2ccccc2)cc1 (stereo not given in full)	Cruzain inh noDet 13µM
CCCC1=Nc2cc(C(=O)NCCc3ccc(OCC)cc3)ccc2Sc2ccccc21	Cruzain inh noDet inconclusive
CCOC(=O)c1cccc(NC(=O)c2nn(-c3ccc(OC)cc3)c(=O)c3c2c2ccccc2n3C)c1	none
CCOc1ccccc1CNC(=O)c1cc2oc3ccccc3c2n1CC	Cruzain inh noDet 32µM
COc1ccccc1/C=C/C(=O)NC(=S)Nc1ccc(S(=O)(=O)N(C)c2ccccc2)cc1	Cruzain inh noDet 4µM
S=C(c1ccc(-c2cccc(Cl)c2)o1)N1CCOCC1	none
Cc1ccc(-c2nc3cc(Cl)ccc3o2)cc1NC(=O)c1cc2ccccc2o1	none
CC(C)c1ccc(NC(=O)c2ccc(F)c(S(=O)(=O)N3CCN(c4ccccc4F)CC3)c2)cc1	none
CCOc1ccc(C2C(=O)N(C3CCCCCC3)CC(=O)N2Cc2ccccc2)cc1OC (stereo not given)	none
Cc1ccc(N=C2NC(=O)CC(C(=O)Nc3cc(C(F)(F)F)ccc3Cl)S2)cc1 (stereo not given)	Cruzain inh noDet inconclusive
COc1ccc(-c2cc(OC(=O)c3ccccc3C)c3c(C)oc(C)c3c(=O)c2)cc1	none
CCOC(=O)CC(NC(=O)CCc1c(C)nc2cc(-c3ccccc3)nn2c1C)c1ccc(C)cc1 (stereo not given)	Cruzain inh noDet inconclusive

From PubChem BioAssay
